Inconclusive results are not listed. The source holds several records for some structures; these can differ, active in one and inactive in another. Calls of active or inactive are those of the source. Rule for the calls: active = hit-call score of the fitted dose curve at least 0.9, where 1 is the maximum; inconclusive = response in the unintended direction; inactive = score below 0.9.
Assay: CCTE_Shafer_MEA_acute_AB: CCTE's Alamar Blue Assay for Cytotoxicity in the Neural Acute Assay, Shafer Lab (AID 2284069);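 note: active compounds lower the viability signal compared with DMSO wells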
Experimental: CCTE_Shafer_MEA_acute assay is conducted using Axion Biosystems 48 well microelectrode array (MEA) plates and Maestro recording system. Each well of the MEA plate contains a grid of 16 microelectrodes embedded in the culture surface. Electrically active cells, such as neurons, can be cultured over the electrodes, and electrical activity in these cells can be recorded extracellularly. The spontaneous firing of neurons is captured from each electrode on a microsecond timescale providing both temporally and spatially precise data. […] The CCTE_Shafer_MEA_acute assay uses primary cultures of rat cortical neurons. As these cultures mature over time, neural networks develop functional activity and form cohesive networks in which electrical activity can be highly coordinated. Baseline 40-minute recordings are made on days post-plating 13 or 15, followed by a secondary 40-minute recording after chemical exposure.CCTE_Shafer_MEA_acute_AB is a component of the CCTE_Shafer_MEA_acute assay. It measures the resazurin reduction using fluorescence.Data from the assay component CCTE_Shafer_MEA_acute_AB was analyzed into 1 assay endpoint. This assay endpoint, CCTE_Shafer_MEA_acute_AB, was analyzed in the positive analysis fitting direction relative to DMSO as the negative control and baseline of activity. Using a type of viability reporter, loss-of-signal activity can be used to understand cell viability.
Metabolic activity was determined using the CellTiter Blue (CTB) assay (Promega Cat. #8081), following the manufacturer's instructions with the following modifications. Following the removal of the 50 uL sample for the LDH assay, 450 uL of media was removed from each well and replaced with 200 uL of fresh media containing a 1:6 dilution of CTB reagent for the determination of metabolic activity. Fluorescence was measured in a Fluorostar Optima fluorimeter using an excitation wavelength of 544 nm and an emission wavelength of 590 nm.

| Compound | outcome | AC50 |
| --- | --- | --- |
| COP(=O)(NC(C)=O)SC (configuration not stated) | inactive |  |
| CCOC(=O)CC(SP(=O)(OC)OC)C(=O)OCC (configuration not stated) | inactive |  |
| CON=C(C(=O)OC)c1ccccc1CON=C(C)c1cccc(C(F)(F)F)c1 | inactive |  |
| Cc1ccn2nc(S(=O)(=O)Nc3c(F)cccc3F)nc2n1 | inactive |  |
| CCOP(=S)(OCC)Oc1ccc2c(C)c(Cl)c(=O)oc2c1 | inactive |  |
| CC(=NC#N)N(C)Cc1ccc(Cl)nc1 | inactive |  |
| C[N+]1(C)CCCCC1 | inactive |  |
| C[Si](Cn1cncn1)(c1ccc(F)cc1)c1ccc(F)cc1 | inactive |  |
| CC(C)N(C(=O)SCC(Cl)=C(Cl)Cl)C(C)C | inactive |  |
| CCOP(=O)(NC(C)C)Oc1ccc(SC)c(C)c1 (configuration not stated) | inactive |  |
| COc1cc(OC)nc(Sc2cccc(Cl)c2C(=O)O)n1 | inactive |  |
| CC[C@H](C)[C@H]1O[C@]2(C=C[C@@H]1C)C[C@@H]1C[C@@H](C/C=C(\C)[C@@H](O[C@H]3C[C@H](OC)[C@@H](O[C@H]4C[C@H](OC)[C@@H](NC)[C@H](C)O4)[C@H](C)O3)[C@@H](C)/C=C/C=C3\CO[C@@H]4[C@H](O)C(C)=C[C@@H](C(=O)O1)[C@]34O)O2 | inactive | 20 µM (active) |
| COP(=O)(OC)C(O)C(Cl)(Cl)Cl (configuration not stated) | inactive |  |
| C=C(C)[C@H]1Cc2c(ccc3c2O[C@@H]2COc4cc(OC)c(OC)cc4[C@@H]2C3=O)O1 | inactive |  |
| CC(COc1ccc(Oc2ccccc2)cc1)Oc1ccccn1 (configuration not stated) | inactive |  |
| FC(F)C(F)(F)OCC(Cn1cncn1)c1ccc(Cl)cc1Cl (configuration not stated) | inactive |  |
| CSC1=N[C@@](C)(c2ccccc2)C(=O)N1Nc1ccccc1 | inactive |  |
| O=[N+]([O-])c1cc(C(F)(F)F)c(Cl)c([N+](=O)[O-])c1Nc1ncc(C(F)(F)F)cc1Cl | inactive |  |
| CN(C)NC(=O)CCC(=O)O | inactive |  |
| CCOP(=S)(Oc1cnc(C(C)(C)C)nc1)OC(C)C (configuration not stated) | inactive |  |
| CN(C)[C@@H]1C(=O)C(C(N)=O)=C(O)[C@@]2(O)C(=O)C3=C(O)c4c(O)cccc4[C@@](C)(O)[C@H]3[C@H](O)[C@@H]12 | inactive |  |
| Nc1c(Cl)cc([N+](=O)[O-])cc1Cl | inactive |  |
| CCCOCC(=Nc1ccc(Cl)cc1C(F)(F)F)n1ccnc1 | inactive |  |
| CC1=NNC(=O)N(/N=C/c2cccnc2)C1 | inactive |  |
| CCc1cnc(C2=NC(C)(C(C)C)C(=O)N2)c(C(=O)O)c1 (configuration not stated) | inactive |  |
| N#CSCSC#N | inactive |  |
